Screening data as filed in PubChem.
MCF10A rereplic: inducers of DNA re-replication in MCF 10A breast cells | 2.9% of 350,000 active | Potency, µM (doses to about 46.1 µM), without a hit: at the top dose activity, positive = re-replication, most hits filed as activators | AID 624296 | MCF 10A DNA re-replication, Hoechst nuclear intensity, 48 h; further: potency means the concentration at half of the fitted maximal effect; % of control where 0% means no effect; nearly all actives have a fitted effect of over 50% in size
Giardia killer: kills Giardia lamblia; 0.15% of 340,000 active; activity change, % at 7.66 µM, hits read low; Giardia lamblia trophozoite viability; AID 540267; in the data active means activity change below about -80%; inconclusive means between about -30% and that limit;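 further: parasites exposed to compound for two days anaerobically before the ATP read; on the % scale 0 is the no-effect control and ±100 the full control effect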
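Giardia trophozoites, 100 cells per well, were exposed to compounds for 48 hrs at 37 deg C under anaerobic conditions; viability was then read as ATP content by bioluminescence after 15-30 min at room temperature.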
IL1B secr inh: inhibitors of inflammasome signaling (IL-1 beta secretion). THP-1 LPS/ATP IL-1B secretion, AlphaLISA, 16 h; hits give low values. activity change, % at 57.5 µM. 4.7% of 360,000 active. AID 743279; in the data active means activity change below about -50%; inconclusive means mostly about -30% to -49%; further: on the % scale 0 is the no-effect control and ±100 the full control effect
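THP-1 cells pretreated 1 hr with compounds (up to 57.5 uM final), then stimulated with LPS (250 ng/mL final) plus ATP (1.25 mM final); secreted IL-1B measured by AlphaLISA after 16 hr, decreased signal indicating inhibition.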
Vif-APOBEC3G blk: inhibitors of Vif-APOBEC3G interaction; Q9HC16; HeLa A3G-eYFP + Vif (tagged APOBEC3G with the HIV-1 protein that degrades it), YFP fluorescence, overnight; Potency, µM (series often up to 46.1 µM), without a hit: top-dose activity, negative = active, actives largely listed as inhibitors; 0.076% of 410,000 active; AID 602310; further: potency means the concentration at half of the fitted maximal effect; on the % scale 0 is the no-effect control and ±100 the full control effect; nearly all actives have a fitted effect of over 60% in size
Target sequence (Q9HC16 whole entry, looked up): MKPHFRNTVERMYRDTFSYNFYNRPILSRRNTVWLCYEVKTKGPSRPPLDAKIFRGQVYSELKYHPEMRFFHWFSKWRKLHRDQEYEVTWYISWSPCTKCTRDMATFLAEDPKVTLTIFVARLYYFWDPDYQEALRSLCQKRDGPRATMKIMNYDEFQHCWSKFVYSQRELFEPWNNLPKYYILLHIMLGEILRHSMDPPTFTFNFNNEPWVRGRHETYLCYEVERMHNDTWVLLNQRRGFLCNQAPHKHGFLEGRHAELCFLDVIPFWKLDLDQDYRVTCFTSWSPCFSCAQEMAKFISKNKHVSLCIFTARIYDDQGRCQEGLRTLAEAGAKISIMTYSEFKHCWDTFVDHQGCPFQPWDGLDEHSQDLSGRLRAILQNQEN
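HeLa cells stably expressing Vif and C-terminally eYFP-tagged A3G, seeded overnight at 37 deg C, then exposed to compound by pintool overnight at 37 deg C. Rise in yellow fluorescence (Ex 488/Em 500-530, Acumen) marks blocked Vif-driven A3G degradation.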
Vif-APOBEC3F blk: Vif-A3F binding inhibition; HeLa A3F-eYFP + Vif (tagged APOBEC3F with the HIV-1 protein that degrades it), YFP fluorescence increase; Potency, µM (titrated, usually from 46.1 µM), for the others: top-dose activity, negative = active; 0.2% of 390,000 active; further: potency means the concentration at half of the fitted maximal effect; % of control where 0% means no effect; nearly all actives have a fitted effect of over 65% in size
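HeLa cells stably expressing Vif plus C-terminally eYFP-tagged A3F were seeded, incubated overnight at 37 deg C, dosed with compound, incubated overnight again at 37 deg C. Yellow fluorescence (Ex 488/Em 500-530) reported blocked Vif-mediated A3F-eYFP degradation.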
SW480 rereplic: inducers of DNA re-replication in SW480 colon cancer cells | SW480 DNA re-replication, Hoechst DNA content imaging, 48 h | Potency, µM (doses to about 46.1 µM), inactives show at the highest dose re-replication activation, most hits filed as activators | 1.8% of 340,000 active | AID 624297; further: potency means the concentration at half of the fitted maximal effect; % of control where 0% means no effect; nearly all actives have a fitted effect of over 55% in size
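Compounds, transferred as 23 nL by pin tool, were incubated with cells for 48 hr; DNA content per nucleus was then quantified by Hoechst staining and fluorescence plate imaging.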
An asterisk follows results filed as active; ? = inconclusive; . = not tested or not shown; [ ] = remark or other dose. The list is not random: actives were taken first. Their share in the collection is about 6.9%. Unless noted, the call rests on the fitted dose curve; in most records, active means well fitted curve in the direction sought with a large enough effect; inconclusive means small, poorly fitted or top-dose-only effect, or another doubt; inactive means no such curve, though single readings can be large; an effect the other way counts as inactive or inconclusive.

SMILES | MCF10A rereplic | Giardia killer | IL1B secr inh | Vif-APOBEC3G blk | Vif-APOBEC3F blk | SW480 rereplic
CCOc1ccc(N(CC(=O)Nc2ccccc2OCC)S(=O)(=O)c2c(C)noc2C)cc1 | 1.3µM* | 3.9 | 52.8 | ? | -8.7% | 5.8µM*
CC(C(Sc1ccccc1N)c1ccccc1)[N+](=O)[O-] (centres undefined) | ? | -28.5 | -85.3* | ? | 1.3% | 9.7%
COc1ccc(C[C@H]2CN3C(=NC[C@@H]3C(C)C)N2CCNC(=O)c2ccc(C)c(Br)c2)cc1 | 4.9% | -1.7 | -63.1* | 3.3% | -15.3% | -5.5%
CCN(CC)C(=O)[C@H]1CC(CC(=O)NCc2cccc(C(F)(F)F)c2)C(=O)N2CCc3c([nH]c4ccccc34)[C@]12C (some centres undefined) | 10.7% | 0.8 | ? | 2.6% | 2.7% | 5.4%
CSc1nn(Cc2cccc(Cl)c2)c(N(C(C)=O)C(C)=O)c1S(=O)(=O)c1ccccc1 | . | . | . | -20.8% | -5.1% | .
O=C(Nc1ccc(S(=O)(=O)N2CCOCC2)cc1)c1ccc(Cl)c([N+](=O)[O-])c1 | ? | -3.6 | -96.1* | -7.6% | 1.6% | ?
O=C(Nc1cccc(Cl)c1Cl)C1CC(=O)N(c2ccc(Br)cc2)C1 (centres undefined) | 5.8µM* | -17.3 | -5.8 | -11.3% | -14.6% | 6.7%
CC(C)CNC(=O)c1cccc(NC(=O)Cc2ccc(Br)cc2)c1 | 1.7% | -12.6 | -8.1 | -2.6% | -5.1% | 1.46µM*
COc1cc2c(cc1OC)/C(=C/c1ccc(N(C)C)cc1)C=C2 | . | . | . | 2.2% | . | .
CCc1nn2cc(C(=O)c3cc(C)ccc3O)cnc2c1-c1ccc(F)cc1 | 18.4µM* | 10.4 | ? | -4.1% | 1.7% | -1.4%
CNC(=O)c1cc2c(s1)CCCCCC2 | 1.0% | -6.0 | 31.0 | 0.6% | 1.2% | -1.4%
OCC1(CCOc2ccccc2)CCN(C2Cc3ccccc3C2)CC1 | 18.4µM* | 17.4 | ? | -0.4% | -4.8% | -0.3%
CCOc1ccc(NC(=O)c2ccc3nc(C(C)C)oc3c2)cc1 | . | . | . | -8.2% | -0.1% | .
COc1ccc(-n2nc(C(=O)NCCc3ccc(OC)c(OC)c3)c3c4ccccc4n(C)c3c2=O)cc1Cl | . | . | . | -0.7% | -4.7% | .
Cn1sccc1=O | 6.4% | -19.8 | -52.9* | -1.3% | -10.1% | 1.64µM*
O=C(NCCO)c1cc2c(s1)CCC2 | 0.251µM* | -11.4 | -12.7 | 2.0% | -6.1% | ?
CN1CCC2(CC1)Nc1nc(SCc3ccc(Cl)cc3)nn1C1=C2CN(C)CC1 | 4.9% | 7.3 | -62.1* | 1.2% | -8.0% | 14.3%
Cc1ccc(-n2c(N)c(C#N)c(-c3ccccc3)c(C#N)c2=O)cc1 | 1.8% | -20.2 | 13.9 | -4.9% | 2.9% | -2.3%
COc1ccc(-c2cc(C(=O)N(C)CC(=O)Nc3cccc(F)c3)c3ccccc3n2)cc1 | ? | 6.0 | -56.5* | -6.4% | 3.9% | 25.3%
Cc1ccc(NC(=O)CN2C(=O)CCc3cc(S(=O)(=O)N4CCOCC4)ccc32)c(C)c1 | . | . | . | 4.5% | 1.8% | .
CN(C)S(=O)(=O)c1cccc(-c2nn(-c3ccccc3)cc2/C=C(\C#N)c2nc3ccccc3[nH]2)c1 | 3.26µM* | 15.1 | -3.3 | 0.4% | -7.1% | ?
CC(C)(C)NC(=O)C(c1ccc(-c2ccccc2)cc1)N(C[C@H]1CC[C@@H]([C@@H]2CC[C@H](CO)O2)O1)C(=O)c1ccc2ccccc2c1 (some centres undefined) | ? | ? | -54.1* | -15.6% | 2.5% | -11.9%
Cc1ccc(NC(=O)c2cc3ccccc3o2)nc1 | -1.5% | -18.6 | -96.2* | -8.1% | 15.3% | -365.9%
COc1ccc(Nc2nnc(-c3ccc(C)cc3)c3ccccc23)cc1C(=O)N1CCCCC1 | ? | 6.7 | -74.3* | 0.1% | 5.6% | 11.1%
Cc1cc(C)n2nc(/C(C#N)=C/c3ccccn3)c(C#N)c2n1 | 6.51µM* | -3.3 | -97.8* | -18.0% | -2.0% | 3.26µM*
SMILES | MCF10A rereplic | Giardia killer | IL1B secr inh | Vif-APOBEC3G blk | Vif-APOBEC3F blk | SW480 rereplic
OCC(CO)(CO)N=Cc1c(O)ccc2ccccc12 | 8.2µM* | 1.4 | 21.7 | 0.5% | -4.6% | -0.3%
Cc1oc2ncn(C)c(=O)c2c1C(=O)N(C)c1ccccc1F | . | . | . | 0.5% | 0.6% | .
CC1CCC(C(C)C)C(OC(=O)COC(=O)c2cccn2C)C1 (centres undefined) | ? | 5.1 | -15.7 | 0.0% | 0.0% | -3.9%
OCCCNc1nc(-c2ccc(Br)cc2)nnc1-c1ccc(Cl)cc1 | 28.5% | 2.2 | -56.6* | 1.2% | -0.2% | 4.1%
COc1cc(NC(=O)CC(c2cccs2)N2Cc3ccccc3C2=O)cc(OC)c1OC (centres undefined) | . | . | . | -3.3% | 8.0% | .
CCOC(=O)c1sc2nc3c(cc2c1N)COC(C)(CC)C3 (centres undefined) | 18.4µM* | -0.8 | -0.7 | 0.0% | 0.8% | ?
CC(C)(C)C(=O)Cn1c(=N)n(Cc2ccccc2)c2ccccc21 | 17.8µM* | 17.7 | -26.8 | 0.9% | 0.0% | ?
COc1ccc(NC(=O)CSc2nc(-c3ccc(C)cc3)cc(C(F)(F)F)c2C#N)cc1 | -2.1% | 7.6 | 22.1 | 1.1% | -3.6% | 0.9%
Cc1ccc(C(=O)/C=C/Nc2cccc(O)c2)cc1 | 23.1µM* | 1.6 | -9.1 | 0.1% | -16.2% | ?
Cc1cc(F)ccc1NC(=O)C(C(C)C)N1Cc2ccccc2C1=O (centres undefined) | . | . | . | 10.4% | -8.8% | .
Cc1ccc(COC(=O)c2ccc(-c3nnn(Cc4ccc(C)cc4)n3)cc2)cc1 | . | . | . | 0.9% | 12.3% | .
CCOC(=O)Cc1ccc(NC(=O)N2CCc3c(sc4c3CCCC4)C2c2ccc(F)cc2)cc1 (centres undefined) | . | . | . | 0.7% | 1.6% | .
COc1ccc(CC(=O)NCc2ccc3c(c2)CCN3C(=O)c2ccc(C)cc2)cc1OC | . | . | . | 10.7% | 0.9% | .
Cc1c(NC(=O)/C(C#N)=C/c2ccccc2)c(=O)n(-c2ccccc2)n1C | 4.7% | 26.0 | -4.1 | -0.6% | -5.2% | 1.2%
CCn1c(=O)c([N+](=O)[O-])c(Cl)c2ccccc21 | 25.8% | 0.7 | -96.3* | ? | 6.5% | 8.2µM*
COc1ccc(CCNC(=O)c2nnn(CC(=O)Nc3cccc(F)c3)c2N)cc1OC | 2.2% | -16.8 | -98.2* | -4.6% | 0.2% | -20.5%
COc1cccc(/C=C/C(=O)c2ccc(NC3=NCCCS3)cc2)c1 | ? | -18.7 | -98.5* | ? | -13.4% | ?
Cc1ccc(C)c(CNC(=O)c2ccc3c(c2)nc2n3CCCCC2)c1 | . | . | . | -14.9% | -3.8% | .
c1cncc(CNc2ncnc3ccc(-c4ccoc4)cc23)c1 | 3.9% | -11.5 | . | -0.2% | 0.5% | 1.9%
O=C(Cn1cncn1)NCc1cccc(OC(F)F)c1 | 10.4% | -7.1 | -8.0 | 0.4% | -10.2% | 0.6%
CC(/C=N/n1c(-c2ccc(Cl)cc2)n[nH]c1=S)=C\c1ccco1 | 19.5% | -16.2 | 3.4 | -28.4% | -13.1% | 4.5%
CCN(CC)C(=O)c1sc(NC(=O)c2nc3ncccn3n2)c(C(=O)OC)c1C | . | . | . | 3.0% | -13.1% | .
CCc1nc(SCc2cc(=O)c3cc(C)ccc3[nH]2)n[nH]1 | . | . | . | 0.2% | 3.2% | .
